In the library only some 0.41% were active in any assay of this set; here they are far more common.
PKM2 act: qHTS Assay for Activators of Human Muscle isoform 2 Pyruvate Kinase; purified PKM2, Kinase-Glo ATP luminescence, activation; response scale: 0% is enzyme alone, no compound; Potency, µM (highest dose often 57.5 µM), for the others: at the highest dose activation, actives largely listed as activators; 260,000 compounds, 0.34% hits; active means well fitted activation curve with a large enough effect; inconclusive means small, poorly fitted or top-dose-only effect; inactive means no such curve, though single readings can be large or run the other way; further: potency means the concentration at half of the fitted maximal effect; on the % scale 0 is the no-effect control and ±100 the full control effect; nearly all actives have a fitted effect of over 55% in size
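Kinase-Glo luminescence reports ATP generated from ADP (0.1 mM) and PEP (0.5 mM) by purified hPK-M2 after 1 h at room temperature, pH 7.2 imidazole buffer; intermediate enzyme activity allows detecting inhibitors and activators.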
Menin MLL FP TR: qHTS Assay for Inhibitors Targeting the Menin-MLL Interaction in MLL Related Leukemias: Competition With Texas Red Labeled MLL-derived Mutant Peptide; O00255; Menin + Texas Red MLL mutant peptide, fluorescence polarization; Potency, µM (top dose mostly 61.6 µM), inactives show at the top dose FP activity change, negative = inhibition, actives largely listed as inhibitors; 270,000 compounds, 0.23% hits; AID 1768, 2009; active means well fitted inhibition curve with a large enough effect in the polarisation, with a control signal flat, not every such curve was filed as active; inconclusive means small, poorly fitted or top-dose-only effect, or effect the other way, or a change in a side signal; inactive means no such curve, though single readings can be large or run the other way; the % refers to the polarisation; further: potency means the concentration at half of the fitted maximal effect; % of control where 0% means no effect
Menin-MLL FL inh: qHTS Assay for Inhibitors Targeting the Menin-MLL Interaction in MLL Related Leukemias: Competition With Fluorescein Labeled MLL-derived Peptide. Fluorescence polarization, fluorescein-MLL peptide displacement from menin. FP activity change, % at 61.4 µM. 290,000 tested, under 10 active; active means well fitted curve in the direction sought with a large enough effect in the polarisation, not every such curve was filed as active; inconclusive means small, poorly fitted or top-dose-only effect, or effect the other way, or a change in a side signal; inactive means no such curve, though single readings can be large or run the other way; the % refers to the polarisation; further: % of control where 0% means no effect
CXXC DNA block: qHTS Fluorescence Polarization Assay for Inhibitors of MLL CXXC domain - DNA interaction; Histone-lysine N-methyltransferase 2A (Homo sapiens), Q03164; MLL-CXXC / FITC-HOXA9 DNA fluorescence polarization; Potency, µM (highest dose often 115 µM), inactives show top-dose activity change, negative = inhibition, most hits filed as inhibitors; 290,000 compounds, 0.037% hits; active means well fitted inhibition curve with a large enough effect in the polarisation, with a control signal flat, not every such curve was filed as active; inconclusive means small, poorly fitted or top-dose-only effect, or effect the other way, or a change in a side signal; inactive means no such curve, though single readings can be large or run the other way; the % refers to the polarisation; further: potency means the concentration at half of the fitted maximal effect
Target sequence (Q03164 whole entry, looked up, the tested form may be a part): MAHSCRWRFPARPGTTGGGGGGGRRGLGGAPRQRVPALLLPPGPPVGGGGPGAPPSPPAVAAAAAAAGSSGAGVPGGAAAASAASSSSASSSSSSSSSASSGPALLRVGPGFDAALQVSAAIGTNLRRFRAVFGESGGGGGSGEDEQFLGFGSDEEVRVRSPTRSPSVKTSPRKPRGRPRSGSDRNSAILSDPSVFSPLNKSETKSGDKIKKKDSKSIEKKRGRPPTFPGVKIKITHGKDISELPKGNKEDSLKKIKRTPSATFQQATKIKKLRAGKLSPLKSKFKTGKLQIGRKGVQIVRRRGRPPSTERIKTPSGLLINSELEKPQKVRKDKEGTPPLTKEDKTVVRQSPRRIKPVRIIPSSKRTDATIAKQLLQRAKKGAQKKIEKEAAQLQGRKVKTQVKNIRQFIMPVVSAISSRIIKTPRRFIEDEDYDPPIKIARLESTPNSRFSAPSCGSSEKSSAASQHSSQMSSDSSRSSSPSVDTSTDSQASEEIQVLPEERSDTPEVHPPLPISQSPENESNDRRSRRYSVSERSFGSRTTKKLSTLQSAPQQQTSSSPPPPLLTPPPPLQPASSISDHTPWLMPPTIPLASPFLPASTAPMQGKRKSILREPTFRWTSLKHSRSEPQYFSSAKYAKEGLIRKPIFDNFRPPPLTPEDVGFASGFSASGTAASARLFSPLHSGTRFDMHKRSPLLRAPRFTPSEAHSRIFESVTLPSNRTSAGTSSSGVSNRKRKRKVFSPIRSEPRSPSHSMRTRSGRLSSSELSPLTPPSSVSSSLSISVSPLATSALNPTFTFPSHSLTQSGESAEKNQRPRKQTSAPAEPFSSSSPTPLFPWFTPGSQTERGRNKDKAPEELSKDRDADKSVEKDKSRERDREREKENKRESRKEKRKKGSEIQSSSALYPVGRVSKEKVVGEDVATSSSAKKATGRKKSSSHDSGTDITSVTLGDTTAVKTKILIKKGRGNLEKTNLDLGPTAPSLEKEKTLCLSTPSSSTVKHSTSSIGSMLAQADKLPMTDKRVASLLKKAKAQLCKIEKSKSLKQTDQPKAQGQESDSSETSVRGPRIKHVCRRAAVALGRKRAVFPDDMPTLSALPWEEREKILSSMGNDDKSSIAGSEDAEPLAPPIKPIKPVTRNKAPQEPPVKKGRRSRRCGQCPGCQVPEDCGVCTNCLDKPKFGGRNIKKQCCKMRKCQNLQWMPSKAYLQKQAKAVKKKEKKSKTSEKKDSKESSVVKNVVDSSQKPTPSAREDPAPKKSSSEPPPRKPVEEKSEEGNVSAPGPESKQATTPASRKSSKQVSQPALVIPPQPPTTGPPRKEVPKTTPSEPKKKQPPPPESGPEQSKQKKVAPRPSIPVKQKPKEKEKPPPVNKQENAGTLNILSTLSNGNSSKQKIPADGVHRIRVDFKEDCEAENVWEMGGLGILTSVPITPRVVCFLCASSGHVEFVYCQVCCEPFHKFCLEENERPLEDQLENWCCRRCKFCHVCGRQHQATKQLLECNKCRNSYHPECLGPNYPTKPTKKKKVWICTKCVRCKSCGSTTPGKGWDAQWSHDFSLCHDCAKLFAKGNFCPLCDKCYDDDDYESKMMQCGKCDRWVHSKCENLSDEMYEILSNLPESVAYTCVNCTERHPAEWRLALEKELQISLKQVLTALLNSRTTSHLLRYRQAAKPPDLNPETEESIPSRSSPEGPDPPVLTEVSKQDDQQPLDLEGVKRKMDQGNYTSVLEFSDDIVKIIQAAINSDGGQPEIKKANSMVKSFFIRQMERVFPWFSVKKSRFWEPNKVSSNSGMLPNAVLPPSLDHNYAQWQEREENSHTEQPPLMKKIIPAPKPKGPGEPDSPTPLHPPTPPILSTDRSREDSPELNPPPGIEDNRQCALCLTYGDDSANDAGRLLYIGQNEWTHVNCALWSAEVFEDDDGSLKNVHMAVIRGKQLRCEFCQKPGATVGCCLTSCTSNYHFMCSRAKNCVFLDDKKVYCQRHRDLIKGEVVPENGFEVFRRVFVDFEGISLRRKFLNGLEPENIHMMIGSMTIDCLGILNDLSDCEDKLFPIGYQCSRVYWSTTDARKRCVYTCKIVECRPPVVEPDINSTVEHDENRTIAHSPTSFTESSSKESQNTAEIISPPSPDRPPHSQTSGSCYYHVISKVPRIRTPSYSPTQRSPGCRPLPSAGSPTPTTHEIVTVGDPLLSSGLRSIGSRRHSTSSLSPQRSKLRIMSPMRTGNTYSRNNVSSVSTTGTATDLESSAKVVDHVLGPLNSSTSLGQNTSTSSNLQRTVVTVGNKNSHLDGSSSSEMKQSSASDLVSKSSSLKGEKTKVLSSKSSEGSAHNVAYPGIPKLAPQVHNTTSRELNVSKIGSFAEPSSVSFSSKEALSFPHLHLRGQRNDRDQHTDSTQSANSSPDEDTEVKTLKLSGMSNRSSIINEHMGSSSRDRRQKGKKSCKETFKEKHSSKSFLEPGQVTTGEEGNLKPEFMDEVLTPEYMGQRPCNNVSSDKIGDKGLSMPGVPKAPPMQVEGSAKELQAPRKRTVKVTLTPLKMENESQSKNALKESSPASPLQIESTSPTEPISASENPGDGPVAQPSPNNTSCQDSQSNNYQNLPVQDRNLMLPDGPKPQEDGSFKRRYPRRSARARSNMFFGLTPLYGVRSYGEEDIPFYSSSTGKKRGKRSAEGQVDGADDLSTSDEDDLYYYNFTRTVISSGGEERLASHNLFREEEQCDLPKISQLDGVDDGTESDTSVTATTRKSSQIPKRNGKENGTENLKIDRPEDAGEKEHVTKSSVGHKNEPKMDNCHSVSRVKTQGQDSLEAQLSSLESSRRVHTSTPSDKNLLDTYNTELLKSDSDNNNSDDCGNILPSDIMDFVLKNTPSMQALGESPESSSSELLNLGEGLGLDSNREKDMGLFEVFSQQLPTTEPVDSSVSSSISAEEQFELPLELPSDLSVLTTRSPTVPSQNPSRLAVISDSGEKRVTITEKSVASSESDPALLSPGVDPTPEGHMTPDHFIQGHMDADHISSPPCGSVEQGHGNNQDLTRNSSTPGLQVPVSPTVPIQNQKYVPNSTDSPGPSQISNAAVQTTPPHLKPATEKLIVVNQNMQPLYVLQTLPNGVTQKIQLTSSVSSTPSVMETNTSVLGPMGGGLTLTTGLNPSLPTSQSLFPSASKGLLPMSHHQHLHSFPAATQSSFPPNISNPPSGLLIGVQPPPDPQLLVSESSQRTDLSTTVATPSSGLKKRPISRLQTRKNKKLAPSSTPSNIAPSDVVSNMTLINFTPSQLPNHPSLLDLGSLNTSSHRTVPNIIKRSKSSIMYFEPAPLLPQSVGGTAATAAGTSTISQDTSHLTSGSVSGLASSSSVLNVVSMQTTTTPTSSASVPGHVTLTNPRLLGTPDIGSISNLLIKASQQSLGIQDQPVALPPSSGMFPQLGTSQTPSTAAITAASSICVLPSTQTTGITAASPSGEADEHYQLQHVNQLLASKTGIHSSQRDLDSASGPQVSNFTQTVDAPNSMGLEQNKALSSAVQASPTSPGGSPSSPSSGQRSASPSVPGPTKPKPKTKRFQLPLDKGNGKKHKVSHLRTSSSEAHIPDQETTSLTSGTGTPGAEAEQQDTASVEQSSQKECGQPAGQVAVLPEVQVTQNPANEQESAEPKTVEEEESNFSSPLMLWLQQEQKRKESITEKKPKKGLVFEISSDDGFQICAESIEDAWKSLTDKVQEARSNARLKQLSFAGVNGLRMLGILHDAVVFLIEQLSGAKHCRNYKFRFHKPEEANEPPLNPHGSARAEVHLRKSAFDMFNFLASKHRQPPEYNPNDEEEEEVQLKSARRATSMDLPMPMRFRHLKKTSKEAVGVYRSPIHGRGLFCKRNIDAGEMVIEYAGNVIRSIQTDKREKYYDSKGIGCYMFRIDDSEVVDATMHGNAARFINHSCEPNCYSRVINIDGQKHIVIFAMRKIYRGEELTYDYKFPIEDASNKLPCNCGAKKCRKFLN
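Steps: dispense CXXC domain solution (7 uM) → pin compounds or unlabeled HOX-A9 DNA control → 5 min ambient → add FLSN-HOX-A9 solution (50 nM) → spin → 30 min ambient → fluorescence polarization. Tris pH 7.5/NaCl/DTT/BSA buffer.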
* = called active by the depositor; ? = inconclusive; nt = not tested or not shown; [ ] = remark or other dose.

SMILES	PKM2 act	Menin MLL FP TR	Menin-MLL FL inh	CXXC DNA block
Cc1cc(C)cc(-n2nnnc2SCC(=O)Nc2nc(-c3ccc(F)cc3)cs2)c1	-3.6%	35.5µM*	-0.6	23.0%
Cc1oc2c(C)c(O)ccc2c(=O)c1N1C(=O)c2ccccc2C1=O	5.8%	-4.5%	2.6	10.6%
Cc1ccc(N=C2C(=O)Nc3ccccc32)cc1	nt	-5.7%	-1.5	2.8%
COc1ccc(-c2cc(C(=O)NC3=NCCS3)c3ccccc3n2)cc1OC	4.7%	?	-2.6	-0.1%
CCCCNc1nc(C)nc2c1nc(C)n2CCC	-0.8%	-4.6%	-6.4	nt
COc1ccc(CNc2ncnc3ccc(-c4ccc(N(C)C)cc4)cc23)c(OC)c1	nt	?	-1.1	nt
Cc1ccc([N+](=O)[O-])c(OCCn2cnc3ccccc32)c1	8.91µM*	2.2%	5.8	2.8%
O=C1COc2ccc(S(=O)(=O)N3CCc4ccccc43)cc2N1	14.1µM*	nt	-0.5	3.4%
COCOc1ccc(Br)cc1C(=O)[C@H]1O[C@H]1c1cccc(OC)c1	nt	-12.6%[11.7 µM]	6.6[11.7 µM]	nt
CCCC[C@@H]1CCCO[C@@](C(=O)NCc2ccccc2)(C(F)(F)F)C1	nt	-11.3%	-4.3	nt
COc1ccc(CNC(=O)c2ccc(Cn3cc(Br)cn3)o2)cc1	19.3%	nt	nt	1.3%
COc1cc(NCCCC(C)N)c2ncccc2c1 (stereo unspecified)	-13.9%	?	?	2.9%
COc1cc(C(=O)Nc2nc3ccc(S(=O)(=O)N4CCOCC4)cc3s2)cc(OC)c1OC	-5.6%	?	8.0	16.1%
CCCCCCCCCCCCCCCCOC[C@H](COP(=O)([O-])OCC[N+](C)(C)C)OC(=O)NC	nt	-10.4%	0.8	nt
CC(=O)N(c1cccc(C)c1)C1SC(=O)N(c2ccccc2)C1=O (stereo unspecified)	0.398µM*	-13.1%	-0.2	23.8%
O=C(CCC(=O)OCC(=O)c1ccc(-c2ccccc2)cc1)Nc1cccc(Cl)c1	2.3%	25.1µM*	-0.7	19.3%
Cc1ccc(CSc2nnc(-c3ccc(NS(=O)(=O)c4ccccc4)cc3)o2)cc1	21.7%	?	6.6	3.6%
COC(=O)C1=C(C)[C@@H](O)[C@@H](C)[C@](C)(c2cc(OC)c(C)c(OC)c2COc2ccccc2)O1	nt	-1.7%	1.2	nt
O=S(=O)(Nc1cc(O)cc2cccnc12)c1ccc(Cl)s1	nt	?	7.0	nt
COc1ccc(NC(=O)CSc2ccc(-c3ccco3)nn2)cc1OC	17.9%	nt	nt	26.7%
Cc1cc(C)cc(-n2nnnc2SCC(=O)Nc2nc(-c3ccc(Cl)cc3)cs2)c1	-1.1%	28.2µM*	5.8	-4.1%
Cc1c(C)c2cc(Cl)c(OCc3nn[nH]n3)cc2oc1=O	28.2µM*	-14.8%	-0.9	-2.0%
O=C1CC(Sc2nnnn2-c2ccccc2)C(=O)N1c1cccc(Cl)c1 (stereo unspecified)	8.8%	27.6%	1.4	3.2%
Cc1cc(Br)c(NC(=O)c2ccccc2[N+](=O)[O-])cc1C	-10.6%	10.4%	0.3	12.2%
Cn1c(CCNC(=O)c2ccco2)nc2cc(NS(=O)(=O)c3ccc(Cl)cc3)ccc21	15.8µM*	15.9%	0.5	0.5%
SMILES	PKM2 act	Menin MLL FP TR	Menin-MLL FL inh	CXXC DNA block
O=S(=O)(c1cnc(Cl)c(Cl)c1)N1CCc2ccccc21	3.55µM*	nt	0.9	-3.0%
Cc1ccc(S(=O)(=O)N2CCN(c3c([N+](=O)[O-])cc(C(F)(F)F)cc3[N+](=O)[O-])CC2)cc1	6.9%	-5.4%	5.4	1.3%
Cc1oc2c(C)c(O)ccc2c(=O)c1-c1nncn1-c1ccccc1	17.8µM*	10.1%	?	-10.3%
CCC(C)C(NC(=O)OC(C)(C)C)C(=O)NC1COC2CC(n3cc(F)c(=O)[nH]c3=O)OC12 (stereo unspecified)	nt	-11.8%	-3.1	nt
N[C@H](C(=O)O)c1ccc(C(=O)O)cc1	nt	6.7%[24.8 µM]	-10.3	nt
Cc1cc(C)c2cc(C(O)c3nnnn3Cc3ccccc3)c(=O)[nH]c2c1 (stereo unspecified)	12.6µM*	3.7%	4.1	-3.2%
COCCN(C(=O)/C=C/c1cccc([N+](=O)[O-])c1)c1c(N)n(Cc2ccccc2)c(=O)[nH]c1=O	3.16µM*	nt	0.7	7.1%
CC(Sc1ccc([N+](=O)[O-])cn1)C(=O)Nc1nccs1 (stereo unspecified)	6.31µM*	-2.6%	0.7	-5.4%
CC(=O)N1CC(=O)N=C1SCC(=O)Nc1nc(C)c(-c2ccccc2)s1	20µM*	42.2%	3.9	30.1%
COC(=O)CSc1nnc(-c2ccc(NS(=O)(=O)c3ccccc3)cc2)o1	25.1µM*	-8.1%	-1.0	-10.0%
COc1ccc(S(=O)(=O)N2CCN(C(=O)c3cccs3)CC2)cc1	14.1µM*	-5.5%	5.5	-8.8%
CCOC(=O)C1=C(C)Nc2nnnn2C1c1cccc(OC)c1OC (stereo unspecified)	15.8µM*	6.5%	4.9	-11.3%
Oc1ccc2ccccc2c1-c1sc(Nc2ccccc2)n[n+]1-c1ccc(F)cc1	5.6%	15.8µM*	?	?
CCn1c(C)c(C)c2cc(C(=O)NCCc3ccco3)ccc21	28.2µM*	7.2%	0.3	-15.6%
Cc1ccc(S(=O)(=O)NCCn2c(C)cc3ccccc32)cc1	9.0%	28.2µM*	-23.8	-6.1%
CNC(=S)N1N=C(c2ccc(Br)cc2)CC1c1ccc(OC)cc1 (stereo unspecified)	?	-27.9%	0.0	3.8%
Cc1cc(C)c2cc(CN(CCO)C(c3nnnn3Cc3ccc(F)cc3)C(C)C)c(=O)[nH]c2c1 (stereo unspecified)	0.8%	2.7%	1.8	1.8%
COc1cccc(NC(=O)CSc2ccc3nnc(-c4ccncc4)n3n2)c1	1.78µM*	-9.3%	2.0	6.5%
Oc1ccc(Cl)cc1C1=NNC(c2cc(Br)cc3c2OCOC3)C1 (stereo unspecified)	2.6%	10µM*	14.1	4.4%
O=C1C=CC(=O)N1c1cccc(-c2ccccc2)c1	3.16µM*	nt	6.3	-0.1%
COc1cccc(-c2nnc3n2N=C(c2ccc(OC)cc2OC)CS3)c1	nt	?	4.0	nt
Cc1cc(N)ccc1N1CCCC1	22.7%	28.2µM*	2.3	?
Cc1ccc(OCCOCCn2cnc3ccccc3c2=O)c([N+](=O)[O-])c1	2.4%	-8.1%	0.7	0.9%
COc1cccc([C@@H]2Oc3ccc(Br)cc3C(=O)[C@H]2OC(=O)NS(=O)(=O)c2ccc(F)cc2)c1	nt	-0.9%	?	nt
COc1cc2c(cc1OC)CN(C(=O)/C=C/c1cc(OC)c(OC)c(OC)c1)CC2	nt	10µM*	0.4	?

Screens (PubChem BioAssay)
